Assay outcomes deposited in PubChem by several laboratories.
tim23-1 inh: inhibits growth of tim23-1 mutant yeast; S. cerevisiae tim23-1 growth, BacTiter-Glo luminescence, 24 h; inhibition, % at 20 µM; 1.3% of 330,000 active;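 active means growth inhibition of the mutant yeast at or above 50%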;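 further: temperature-sensitive mutant grown at 25 °C; plate controls were DMSO-treated mutant yeast for no effect and medium wells lacking yeast for full effect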
V-ATPase pH: alters yeast V-ATPase proton transport. 0.37% of 350,000 active. response, % at 10 µM. S. cerevisiae, pHLuorin cytosolic pH fluorescence; in the data active means response mostly above about 7.3%, no sharp cut-off; inactive means mostly below about 5.4%; further: actives read high
NALP3 yeast inh: inhibitors of NALP3 inflammasome in yeast; Yeast reconstituted NLRP3/ASC/caspase-1, beta-gal luminescence, 24 h; inhibition, % at 10 µM; 0.39% of 330,000 active;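 active means inhibition of 50% or more; inactive means inhibition below 50%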;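 further: plate controls were induced DMSO wells for no effect and uninduced yeast grown without galactose for full effect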
NALP1 inh: NALP1 inhibition; inhibition, % at 10 µM; S. cerevisiae NALP1/ASC/caspase-1 growth, X-gal OD620, 72 h; AID 2071; 0.61% of 280,000 active; in the data active means inhibition mostly above about 24%, no sharp cut-off; inactive means mostly below about 32%
tim10-1 inh: tim10-1 yeast growth inhibition | S. cerevisiae tim10-1 ts strain growth, BacTiter-Glo, 24 h | inhibition, % at 20 µM | 2.2% of 330,000 active;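 active means inhibition of at least 40%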;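 further: mutant grown at 25 °C; 0% = DMSO wells with yeast and 100% = wells holding no yeast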
TIM10 inh: growth inhibitors of TIM10 yeast strain. S. cerevisiae TIM10 strain growth, BacTiter-Glo luminescence, 24 h. inhibition, % at 10 µM. 1.4% of 330,000 active. AID 463195;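 active means inhibition of 40% or more at the single tested concentration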;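 further: wild-type TIM10 isogenic control strain grown at permissive 25 °C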
tim10-1 confirm: tim10-1 yeast growth inhibition, confirmed; shares compounds with tim10-1 inh; S. cerevisiae tim10-1 ts strain growth, BacTiter-Glo, 24 h; inhibition, % at 20 µM; 56% of 7,400 active;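 active means inhibition of yeast growth at or above a set limit in either of two repeat tests at 20 µM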;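 further: tim10-1 mutant grown at permissive 25 °C to find synthetic lethal compounds; 0% = DMSO yeast wells and 100% = medium wells without yeast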
Starred values were filed as active, the others as inactive; x = no result given. Only some compounds are listed: those with a hit (about 4.2% of all), similar ones and a draw of the others.

SMILES	tim23-1 inh	V-ATPase pH	NALP3 yeast inh	NALP1 inh	tim10-1 inh	TIM10 inh	tim10-1 confirm
Cn1cccc1/C=C1\CCC/C(=C\c2cccn2C)C1=O	23	-1	13	-6	50*	20	21
Cc1noc(NS(=O)(=O)c2ccc(NC(=O)Nc3ccc(Cl)c(Cl)c3)cc2)c1C	15	x	13	33	46*	17	38*
Cc1cc(NC(=O)CCC(=O)N(c2cccnc2)C(C(=O)NC2CCCC2)c2ccccc2F)no1 (centres undefined)	1	x	5	3	1	10	x
COC(=O)c1ccc(N2CCN(CCNC(=O)Nc3ccc(OC)cc3)CC2)cc1	17	3	5	9	16	-7	x
COc1ccccc1N1CCN(C(=O)c2ccc3[nH]c(C)c(C)c3c2)CC1	46	1	9	-4	42*	26	25
CC(=O)Oc1ccc(/C=C2/Oc3ccccc3C2=O)cc1	40	-2	5	21	44*	26	8
COCCNC(=S)N/N=C(\C)c1cc2ccccc2o1	36	2	14	17	41*	35	15
CCn1c(O)c(N=NC2=NC(=O)CS2)c2ccccc21	18	6	13	2	11	4	x
Cn1c(CCN2CCOCC2)nc2cc(NC(=O)COc3ccccc3)ccc21	15	0	4	-9	-6	6	x
COc1ccc(OC)c(/C=N/n2c(C)nc3ccccc3c2=O)c1	10	0	-1	x	7	10	x
Cc1ccc(C(=O)N/C(=C\c2cccs2)C(=O)N2CCCCCC2)cc1	36	3	4	-3	29	19	x
OC(CNCCc1ccc(C(F)(F)F)cc1)COc1ccc2ccccc2c1 (centres undefined)	-94	-3	27	96*	48*	7	-7
COc1ccccc1NC(=O)CCCC(=O)OCC(=O)c1ccc(F)cc1	12	2	7	5	25	6	x
CN(c1ccccc1)S(=O)(=O)c1ccc(Cl)c(C(=O)Nc2nn[nH]n2)c1	23	0	25	23	2	-9	x
N#Cc1ncc(Cc2ccccc2)nc1C#N	28	3	27	21	41*	0	38*
CC(C)(C)c1ccc(OCCCNCc2ccccc2)cc1	-11	0	47	43	-78	1	x
CC(C)N(CCn1cnc2c([nH]c3ccccc32)c1=O)C(C)C	0	-6	12	-1	-4	-11	x
NNc1nc2sc3c(c2c(=O)n1Cc1ccccc1)CCC3	24	-1	23	x	54*	18	22
Cc1ccc(NS(=O)(=O)c2cccc(C(=O)NCC(c3ccco3)N3CCCCC3)c2)cc1 (centres undefined)	29	0	10	20	1	14	x
COc1ccccc1NC(CC(=O)c1ccccc1)C(=O)OCC(=O)c1ccc(F)cc1 (centres undefined)	33	2	-41	11	45*	34	40*
Cc1noc(C)c1CC(=O)N1CCCC(C(=O)c2ccc(C(C)(C)C)cc2)C1 (centres undefined)	16	0	13	-6	41*	30	22
CC(C(=O)Nc1cccc([N+](=O)[O-])c1)[n+]1ccccc1 (centres undefined)	6	-5	6	4	8	0	x
COc1ccc(NC(=O)c2cc([N+](=O)[O-])ccc2O)cc1	46	-1	2	-6	52*	37	51*
CCCC(=O)Nc1ccc(NC(=O)C23CC4CC(CC(C4)C2)C3)cn1	40	2	16	0	44*	30	33*
CCCC1CC(C)(C(=O)CSc2n[nH]c(-c3ccccc3)n2)OC1=O (centres undefined)	23	4	11	2	16	26	x
SMILES	tim23-1 inh	V-ATPase pH	NALP3 yeast inh	NALP1 inh	tim10-1 inh	TIM10 inh	tim10-1 confirm
COc1cc(/C=C(\C#N)c2nc3c(s2)CCCC3)ccc1O	34	x	37	26	44*	31	12
S=c1[nH]nc(C23CC4CC(CC(C4)C2)C3)n1Cc1ccco1	24	0	14	11	40*	22	25
O=C(C1CC1)N1CCc2cc(Br)cc(S(=O)(=O)N3CCN(c4ccccn4)CC3)c21	28	3	20	36	44*	10	37*
COc1ccc(CCn2c(=N)c(C(=O)NCc3ccco3)cc3c(=O)n4ccccc4nc32)cc1	10	6	0	-14	22	6	x
CCc1cc2c(NCc3ccccc3)nc(C)nc2s1	43	-5	-11	1	48*	24	24
CC(=O)Nc1ccc(S(=O)(=O)Nc2cc(C)c(-n3nc4ccccc4n3)cc2O)cc1	18	4	-2	13	5	13	x
Cc1ccn2cc(-c3cccc(S(=O)(=O)N4CCCCC4)c3)nc2c1	38	-3	-53	25	48*	25	20
O=c1[nH]c(N/N=C\c2ccc3c(c2)OCO3)nc2ccccc12	17	4	0	16	40*	19	22
COc1ccc(/C=C2\N=C(C)N(c3ccc(C(=O)O)cc3)C2=O)cc1OC	3	0	10	7	3	4	x
CC1CCc2c(sc3ncnc(NCCCOC(C)C)c23)C1 (centres undefined)	43	-2	19	-12	40	13	10
Cc1ccc(S(=O)(=O)N2CCCCC2)cc1C(=O)Nc1ccccn1	19	-3	9	-2	8	2	x
COc1ccc(N(CC(=O)Nc2ccc(C)c(C)c2)S(=O)(=O)c2c(C)noc2C)cc1	44	3	-8	21	45*	13	8
COc1ccc2c(c1)cc(C(=O)N/N=C/c1c(O)c(C(=O)O)cc3ccccc13)n2C	38	-2	11	-10	12	-3	x
COCc1ccc(-c2c(-c3ccsc3)sc3ccccc23)cc1	3	0	4	x	0	-3	x
CCN(CC)C(c1ccc(F)cc1)c1nnnn1C1CCCCC1 (centres undefined)	27	-1	21	9	31	25	x
CC(C)(C)C(=O)NC(=S)Nc1ccc(Cc2ccncc2)cc1	38	10	44	20	44*	32	30
O=C(CN1C(=O)NC2(CCc3ccccc32)C1=O)c1ccc(Cl)cc1 (centres undefined)	26	-1	4	x	6	-5	x
CN1/C(=C\C(=O)Nc2ccc(Br)cc2)C(C)(C)c2ccccc21	49	-3	19	22	46*	39	54*
N/C(=N\OC(=O)COc1cc(Cl)c(Cl)cc1Cl)c1ccccn1	17	-2	40	20	35	28	x
COc1cc2[nH]c(=O)c(C(=O)NCCCN3CCOCC3)c(O)c2cc1OC	-19	0	4	-4	-23	5	x
CN(C)S(=O)(=O)Oc1ccsc1C(=O)Nc1ccc(Cl)c(Cl)c1	26	0	26	9	44*	28	36*
